D1 antag: Antagonist of Human D 1 Dopamine Receptor: qHTS. D(1A) dopamine receptor (Homo sapiens), P21728. AID 504652, 2011. HEK293 TREx D1 cells, calcium flux, dopamine EC80; hits give low values. activity change, negative = inhibition, % at 10 µM. 360,000 tested, 3.2% active; in the data active means activity change below about -30%; further: on the % scale 0 is the no-effect control and ±100 the full control effect
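Antagonism measured as reduced calcium response to an EC80 dopamine addition following 180 s compound pre-read; cells were inducible HEK293 Trex D1 plated overnight at 30 C, read kinetically at 1 cycle/sec.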
D1 potentiator: Potentiators of Human D1 Dopamine Receptor: qHTS; D(1A) dopamine receptor (Homo sapiens), P21728; HEK293 TREx D1 cells, calcium flux, dopamine EC20 potentiation; potentiation, % at 10 µM; 360,000 tested, 0.036% active; AID 504651, 2011; in the data active means potentiation above about 30%; further: 0% is about no effect
TRHR agonist-1: qHTS for Small Molecule Agonists and Allosteric Enhancers of Human TRH Receptor: Primary Screen for Agonists; Thyrotropin-releasing hormone receptor (Homo sapiens), P34981; TRHR cells, calcium flux fluo-8, FDSS agonist mode; activation, % at 2 µM; 360,000 tested, 0.18% active; AID 493084, 2011; in the data active means activation above about 30%; further: 0% is about no effect
Target sequence (P34981 whole entry, looked up): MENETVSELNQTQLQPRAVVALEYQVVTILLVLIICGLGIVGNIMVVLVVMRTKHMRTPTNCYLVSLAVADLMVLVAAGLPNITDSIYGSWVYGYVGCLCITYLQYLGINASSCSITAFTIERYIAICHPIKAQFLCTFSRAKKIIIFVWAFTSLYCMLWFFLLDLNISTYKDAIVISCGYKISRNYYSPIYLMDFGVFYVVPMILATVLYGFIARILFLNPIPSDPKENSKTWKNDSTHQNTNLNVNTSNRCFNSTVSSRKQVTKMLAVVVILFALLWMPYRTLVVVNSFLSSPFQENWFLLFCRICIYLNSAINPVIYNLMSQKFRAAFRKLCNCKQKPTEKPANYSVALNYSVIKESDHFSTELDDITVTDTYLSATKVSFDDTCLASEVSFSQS
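In this calcium-flux screen, cells bearing human TRHR are dye-loaded with fluo-8, baselined for 10 cycles, then exposed to library compounds; positive kinetic calcium responses during the agonist phase mark hits, with TRH as control.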
GRP78 ERSR act: qHTS for Inducers of the Endoplasmic Reticulum Stress Response (ERSR) in Human Glioma: qHTS; 420,000 tested, 0.02% active; Potency, µM, without a hit: at the highest dose activation, usual class: activators; AID 602332, 2012; U87-MG GRP78 promoter luciferase reporter, 16 h; further: potency means the concentration at half of the fitted maximal effect; series mostly up to about 76 µM; % of control where 0% means no effect; nearly all actives have a fitted effect of over 35% in size
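Stably transfected U87-MG human glioma cells carrying a GRP78-based luminescent sensor were seeded at 1000 cells/well, pin-dosed with compounds and incubated 16 h. Luciferase reagent was then added, and end-point luminescence was read after 10 min at room temperature.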
D1 agonist: Allosteric Agonists of the Human D1 Dopamine Receptor: qHTS. activation, % at 2 µM. D(1A) dopamine receptor (Homo sapiens), P21728. 360,000 tested, 1% active. HEK293 T-REx D1 cells, calcium flux, agonist mode; in the data active means activation above about 30%; further: 0% is about no effect
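Tetracycline-induced HEK293 TREx D1 cells, force-coupled to calcium signalling, were dye-loaded with a no-wash calcium kit. Compound was pin-added after a 10 s baseline. Fluorescence was read kinetically at 1 cycle/s for 180 s, with calcium rises flagged as agonism.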
TRHR enhancer-1: qHTS for Small Molecule Agonists and Allosteric Enhancers of Human TRH Receptor: Primary Screen for Enhancers | Thyrotropin-releasing hormone receptor (Homo sapiens), P34981 | TRHR cells, fluo-8 calcium fluorescence, EC20 TRH enhancement | AID 493056, 2011 | enhancement, % at 2 µM | 360,000 tested, 0.66% active; in the data active means enhancement above about 30%; further: 0% is about no effect
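TRHR-expressing cells loaded with fluo-8 calcium dye were read kinetically (ex 480/em 530) during compound addition, then stimulated with an EC20 of TRH (10 nM final). Enhancement of the Gq-mediated intracellular calcium response was scored.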
TRHR enhancer-2: qHTS for Small Molecule Agonists and Allosteric Enhancers of Human TRH Receptor: Confirmation Screen for Enhancers. activity change, negative = inhibition, % at 46.1 µM. AID 493076, 2011. TRH receptor cell assay, enhancer confirmation qHTS. shares compounds with TRHR enhancer-1. 970 tested, under 10 active;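 further: compound effect scored on response to added TRH at EC20 of 10 nM; 0% is about no effect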
TRHR agonist-2: qHTS for Small Molecule Agonists and Allosteric Enhancers of Human TRH Receptor: Confirmation Screen for Agonists; Potency, µM (highest dose often 46.1 µM), inactives show at the highest dose activation, most hits filed as activators; 970 tested, 8% active; shares compounds with TRHR enhancer-1; TRHR-expressing cells, agonist activation read-out; AID 493078, 2011; further: potency means the concentration at half of the fitted maximal effect; 0% is about no effect; nearly all actives have a fitted effect of over 75% in size
Active calls of the source: *; ? = inconclusive; . = no result shown. This is a sample that favours compounds with a hit; in the whole collection about 4% have one here. Unless noted, the call rests on the fitted dose curve; in most records, active means well fitted curve in the direction sought with a large enough effect; inconclusive means small, poorly fitted or top-dose-only effect, or another doubt; inactive means no such curve, though single readings can be large; an effect the other way counts as inactive or inconclusive.

SMILES	D1 antag	D1 potentiator	TRHR agonist-1	GRP78 ERSR act	D1 agonist	TRHR enhancer-1	TRHR enhancer-2	TRHR agonist-2
COc1cc(OC)c(OC)cc1/C=C1\Oc2cc(OS(C)(=O)=O)ccc2C1=O	-22	-1	38*	-3%	53*	-1	-10	?
COc1ccc(Cl)cc1-c1cc2c(c(OC)c1)OCCN(Cc1cccn1-c1nccs1)C2	.	.	.	-4%	.	.	.	.
CC(C)c1ccc(C2C3=C(CC(c4ccco4)CC3=O)Nc3nc(C(F)(F)F)nn32)cc1 (stereo not given)	0	-4	-1	0%	7	0	.	.
CC(=O)Nc1cccc(C(=O)/C=C/c2ccc(C)cc2)c1	-15	-8	0	-11%	4	2	.	.
O=c1c2ccccc2sn1-c1ccc(Cl)c(S(=O)(=O)N2CCOCC2)c1	.	.	.	-6%	.	.	.	.
O=C(N/N=C/c1c(O)ccc2ccccc12)c1ccc(Br)o1	-2	23	51*	-11%	97*	4	1	18µM*
CCCCn1c(N)c(N(CCOC)C(=O)c2ccc(Cl)c(S(=O)(=O)N3CCCC3)c2)c(=O)[nH]c1=O	-1	-10	0	-5%	3	-1	.	.
CC1CN(C(=O)COC(=O)CSc2ccc(C(N)=O)cc2[N+](=O)[O-])CC(C)O1 (stereo not given)	4	8	0	-4%	2	5	.	.
CCN(CC)C(=O)c1cc2c(=O)c3cc(Cl)ccc3oc2nc1C	-18	-4	-2	1%	4	73*	0	-1%
Cc1cc(Cl)ccc1OCC(=O)N/N=C/c1ccncc1	-10	-12	2	-2%	6	-4	.	.
NNC(=O)CNC(c1ccccc1)c1cc(Br)ccc1NC(=O)c1ccc(Br)cc1 (stereo not given)	3	-8	-1	0%	17	3	.	.
O=C1/C(=C\c2ccc(O)cc2)SC(=S)N1c1cccnc1	-2	-6	36*	-1%	66*	-2	-6	?
CN1C2CCC1/C(=C\c1ccc(F)cc1)C(=O)/C2=C/c1ccc(F)cc1	-2	-2	0	0%	1	1	.	.
COc1ccc(Cl)cc1C(=O)Nc1ccc(CN2CCCCC2)cc1	-8	-11	2	-1%	2	64*	3	7%
CC(=Nc1cccc(O)c1)c1sc2ccccc2c1O	-28	-7	29	2%	68*	14	-2	?
COCCNC(=S)Nc1ccc(Cl)c(Cl)c1	-9	-5	0	-2%	18	-2	.	.
O=C(C1=C(O)C(=O)N(c2nccs2)C1c1ccccc1)c1cc2ccccc2o1 (stereo not given)	-14	0	57*	4%	107*	2	?	4.6µM*
O=[N+]([O-])c1ccc2sc(SCc3nc4ccccn4c3Br)nc2c1	-18	-8	-1	.	1	41*	-7	3%
CCN(CC)c1ccc2cc(NC(=O)CCC(=O)O)c(=O)oc2c1	6	-4	26	-14%	56*	5	10	21µM*
CC1(C)C2CCC1(CS(=O)(=O)N1CCC(C(N)=O)CC1)C(=O)C2 (stereo not given)	13	-4	1	-4%	4	2	.	.
Cc1ccc(C(=O)COC(=O)c2cc(=O)[nH]c3ccccc23)cc1	-11	-3	-1	-1%	0	47*	4	1%
COc1ccc(S(=O)(=O)N2CCN(c3ccc4nnc(-c5ccccc5)n4n3)CC2)cc1	-4	0	0	-1%	1	48*	4	-1%
COc1ccc(/C(C)=N/NC(=O)CNC(=O)c2ccco2)cc1	15	3	0	-4%	-1	46*	-2	1%
COC(=O)c1ccccc1NS(=O)(=O)c1ccc(NC(C)=O)cc1	-2	1	2	1%	4	2	.	.
Cc1cccc(C(=O)Oc2ccccc2C(=O)N2CCOCC2)c1	6	0	0	-2%	4	52*	-1	1%
SMILES	D1 antag	D1 potentiator	TRHR agonist-1	GRP78 ERSR act	D1 agonist	TRHR enhancer-1	TRHR enhancer-2	TRHR agonist-2
COc1ccc(N(CC(=O)NN=C2CCN(C)CC2)S(=O)(=O)c2ccccc2)c(OC)c1	-7	2	0	-1%	-4	41*	1	0%
O=C(NC1CCCCC1)N1CCN(S(=O)(=O)c2ccc(F)cc2)CC1	-22	-6	0	-3%	0	46*	-3	1%
Cc1cccc(CN2CC34C=CC(CC3S2(=O)=O)O4)c1 (stereo not given)	.	.	.	-3%	.	.	.	.
CN(Cc1ccco1)c1ccnc(-c2ccccc2C(F)(F)F)n1	.	.	.	-5%	.	.	.	.
CC1=C(C(=O)NCc2ccc(Cl)cc2)C2(CCCCC2)OC1=O	12	-2	-1	0%	-4	-4	.	.
CN(C)CCCNC1=CC(=O)CC(c2ccccc2)C1 (stereo not given)	-1	-1	0	-11%	-1	56*	12	-1%
CC(=O)Oc1ccc2c(c1)O/C(=C\c1ccncc1)C2=O	-2	0	29	7%	65*	5	4	?
CCCCc1cc(=O)oc2cc(OCC(=O)N(CC)CC)c(Cl)cc12	5	-8	0	-2%	3	66*	-5	0%
COc1cc(-c2noc(-c3cc(C(C)C)[nH]n3)n2)cc(OC)c1OC	0	2	0	-2%	1	0	.	.
C[C@H](CO)N1C[C@H](C)[C@@H](CN(C)S(C)(=O)=O)Oc2ccc(NC(=O)Cn3cnnn3)cc2C1=O	.	.	.	-3%	.	.	.	.
CCCCC(=O)N(c1ccc(C(=O)O)cc1)c1nc(-c2ccc(Cl)cc2)c(CC)s1	-8	-3	0	1%	1	63*	-17	?
